{
  "source": "PubChem BioAssay",
  "note": "Activity calls are given as the source filed them. Cut-off read from the data, not from the text of the source: active = parasite load remaining mostly below about 12% (no sharp cut-off); inactive = mostly above about 10%.",
  "data": [
    {"test": "liver-stage malaria parasite growth inhibition, primary screen, cell-based, HepG2, luciferase luminescence, HepG2 viability (AID 624349);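 note: 100% = mean of DMSO negative control wells on the same plate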", "settings": "P. berghei liver stage in HepG2, luciferase luminescence, concentration not given here; parasite load remaining: stronger effect = lower value; viability: measured here: HepG2 viability without parasites", "units": {"viability": "%"}, "values": [
      {"smiles": "COC(=O)C1=CO[C@@H](C)[C@@H]2CN3CCc4c([nH]c5ccccc45)C3C[C@H]12", "note": "(some centres undefined)", "parasite load remaining": "62.4% (inactive)", "viability": 77.2},
      {"smiles": "C1CCN2C[C@H]3C[C@@H](CN4CCCC[C@@H]34)[C@H]2C1", "viability": 72.2, "parasite load remaining": "73.9% (inactive)"},
      {"smiles": "CC(C)CC(=O)NC(C(=O)N[C@H](C(=O)NC(CC(C)C)[C@@H](O)CC(=O)N[C@@H](C)C(=O)NC(CC(C)C)[C@@H](O)CC(=O)O)C(C)C)C(C)C", "note": "(some centres undefined)", "viability": 80.5, "parasite load remaining": "67.7% (inactive)"},
      {"smiles": "Nc1nc2ncc(CNc3ccc(C(=O)N[C@H](CCC(=O)O)C(=O)O)cc3)nc2c(=O)[nH]1", "parasite load remaining": "51.4% (inactive)", "viability": 76.8},
      {"smiles": "CC(C)(O/N=C(/C(=O)N[C@@H]1C(=O)N2C(C(=O)[O-])=C(C[n+]3ccccc3)CS[C@H]12)c1csc(N)n1)C(=O)O", "viability": 82.6, "parasite load remaining": "88.2% (inactive)"},
      {"smiles": "C[C@]12CCC(=O)C[C@H]1CC(=O)[C@@H]1[C@@H]2CC(=O)[C@]2(C)CCC[C@@H]12", "note": "(tested in a mixture with another compound)", "parasite load remaining": "107% (inactive)", "viability": 86.8},
      {"smiles": "CC1Cc2ccccc2N1NC(=O)c1ccc(Cl)c(S(N)=O)c1", "note": "(centres undefined)", "viability": 94.8, "parasite load remaining": "50.9% (inactive)"},
      {"smiles": "CC(=O)NC(CC(=O)O)C(=O)O", "note": "(centres undefined)", "parasite load remaining": "89% (inactive)", "viability": 77},
      {"smiles": "O=c1c(-c2ccc(F)cc2)c(-c2ccncc2)[nH]n1-c1ccc(Cl)cc1", "viability": 68.5, "parasite load remaining": "36.4% (inactive)"},
      {"smiles": "O=C1O[C@H](C(O)CO)[C@H](O)C1O", "note": "(some centres undefined)", "viability": 76.1, "parasite load remaining": "68.2% (inactive)"},
      {"smiles": "CC[C@H]1CN2CCc3cc(OC)c(OC)cc3[C@@H]2C[C@@H]1CC1NCCc2cc(OC)c(OC)cc21", "note": "(some centres undefined)", "viability": 61.4, "parasite load remaining": "2.62% (inactive)"},
      {"smiles": "Cc1c(C)c2c(c(C)c1O)CC[C@](C)(CCC[C@@H](C)CCC[C@@H](C)CCCC(C)C)O2", "viability": 78.5, "parasite load remaining": "52.8% (inactive)"},
      {"smiles": "CC(=O)NC1[C@@H](O)OC(CO)[C@@H](O)[C@H]1O[C@H](C)C(=O)O", "note": "(some centres undefined)", "viability": 76.2, "parasite load remaining": "82.1% (inactive)"},
      {"smiles": "CC(=O)O[C@H]1C(=O)[C@@]2(C)[C@H](O)C[C@@H]3OC[C@]3(OC(C)=O)[C@@H]2[C@@H](OC(=O)c2ccccc2)[C@@]2(O)C[C@@H](OC(=O)[C@@H](O)[C@H](NC(=O)c3ccccc3)c3ccccc3)C(C)=C1C2(C)C", "parasite load remaining": "172% (inactive)", "viability": 89.6},
      {"smiles": "O=C(N[C@H](CO)[C@@H](O)c1ccc([N+](=O)[O-])cc1)C(Cl)Cl", "parasite load remaining": "100% (inactive)", "viability": 91.7},
      {"smiles": "Nc1c2ccccc2nc2c(O)cccc12", "viability": 77.4, "parasite load remaining": "80.8% (inactive)"},
      {"smiles": "COC1=C[C@]23CCCN2CCc2cc4c(cc2[C@]3(C)C1OC(=O)[C@@](O)(CCCC(C)(C)O)CC(=O)O)OCO4", "note": "(some centres undefined)", "parasite load remaining": "-0.16% (inactive)", "viability": 37.5},
      {"smiles": "CS(=O)(=O)c1ccc(-c2nc(-c3ccc(F)cc3)c(-c3ccncc3)[nH]2)cc1", "viability": 88.5, "parasite load remaining": "28.7% (inactive)"},
      {"smiles": "CCCCCCOC(=O)[C@]1(O)C[C@@H]2O[C@@]1(C)n1c3ccccc3c3c4c(c5c6ccccc6n2c5c31)C(=O)NC4", "parasite load remaining": "55.7% (inactive)", "viability": 93.7},
      {"smiles": "COc1cc(OC)c2c(c1Cl)O[C@]1(C2=O)C(OC)CC(=O)C[C@H]1C", "note": "(some centres undefined)", "viability": 93.9, "parasite load remaining": "83.9% (inactive)"},
      {"smiles": "CN=C(NC#N)NCCSCC1N=CN=C1C", "note": "(centres undefined)", "parasite load remaining": "100% (inactive)", "viability": 88.8},
      {"smiles": "COC1CC(O[C@@H]2[C@H](C)[C@H](OC3OC(C)CC(N(C)C)C3OC(C)=O)[C@H](C)CC3(CO3)C(=O)[C@@H](C)C(OC(C)=O)[C@H](C)[C@H](C)OC(=O)[C@@H]2C)OC(C)C1OC(C)=O", "note": "(some centres undefined)", "parasite load remaining": "86.6% (inactive)", "viability": 90.9},
      {"smiles": "CCOC(=O)Oc1c(OC)cc(C(=O)OC2CC3CN4CCc5c([nH]c6cc(OC)ccc56)C4CC3C(C(=O)OC)C2OC)cc1OC", "note": "(centres undefined)", "viability": 77.6, "parasite load remaining": "55.8% (inactive)"},
      {"smiles": "C=C1CC[C@@H](O)C/C1=C/C=C1\\CCC[C@]2(C)[C@@H]([C@H](C)CCCC(C)C)CC[C@@H]12", "viability": 76, "parasite load remaining": "79.3% (inactive)"},
      {"smiles": "CN1CCC23c4ccccc4NC1C21CCN(C)C3Nc2ccccc21", "parasite load remaining": "79.4% (inactive)", "viability": 76.7},
      {"smiles": "CN(C)CC/C=C1/c2ccccc2CSc2ccccc21", "parasite load remaining": "68.1% (inactive)", "viability": 76.6},
      {"smiles": "CO[C@H]1C[C@@H]2CC[C@@H](C)[C@@](O)(O2)C(=O)C(=O)N2CCCC[C@H]2C(=O)O[C@H](C(C)C[C@H]2CC[C@@H](O)[C@H](OC)C2)CC(=O)[C@H](C)/C=C(\\C)[C@@H](O)[C@@H](OC)C(=O)[C@H](C)C[C@H](C)/C=C/C=C/C=C/1C", "note": "(some centres undefined)", "viability": 63.2, "parasite load remaining": "45.4% (inactive)"}
    ]}
  ]
}
